# Measurements as given in PubChem BioAssay AID1159580 (chemical genetic matrix, 2015).
# The whole screen tested about 5,500 compounds, of which about 2,000 (36%) were called active. Another 18% or so got no clear call; they are omitted. The list shows a part of the results. Unmarked numbers belong to inactive results. No stated cut-off is given here; in the data, active means normalized growth mostly below about 0.91 (no sharp cut-off); inconclusive means no clear call, values can overlap the other calls; inactive means mostly above about 0.92.
# Assay: chemical genetic growth profiling, strain panel (AID 1159580);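 further: tested at 20 µM; growth read once vehicle control cultures reached saturation at 30 °C; 1 = growth at the plate median or of vehicle wells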
# Details: S. cerevisiae deletion strains, growth OD
# [1] = locus YDL101C, strain DUN1, stronger effect = lower value
# [2] = locus YHR030C, strain SLT2, stronger effect = lower value
smiles,measurement,setting,value
O=C(c1csc(-c2ccc(Cl)cc2)c1)N1CCCCC1,normalized growth,"locus YAR019C, strain CDC15, stronger effect = lower value",0.95
same,normalized growth,"locus YBL105C, strain PKC1, stronger effect = lower value",0.953
same,normalized growth,"locus YBR135W, strain CKS1, stronger effect = lower value",0.943
same,normalized growth,"locus YBR136W, strain MEC1, stronger effect = lower value",0.952
same,normalized growth,"locus YBR160W, strain CDC28, stronger effect = lower value",0.944
same,normalized growth,"locus YDL017W, strain CDC7, stronger effect = lower value",0.957
same,normalized growth,"locus YDL028C, strain MPS1, stronger effect = lower value",0.951
same,normalized growth,[1],0.946
same,normalized growth,"locus YDL108W, strain KIN28, stronger effect = lower value",0.953
same,normalized growth,"locus YDL132W, strain cdc53, stronger effect = lower value",0.941
same,normalized growth,"locus YDL214C, strain PRR2, stronger effect = lower value",0.849
same,normalized growth,"locus YDR052C, strain DBF4, stronger effect = lower value",0.952
same,normalized growth,"locus YDR054C, strain cdc34, stronger effect = lower value",0.935
same,normalized growth,"locus YDR226W, strain ADK1, stronger effect = lower value",0.948
same,normalized growth,"locus YDR477W, strain SNF1, stronger effect = lower value",0.851
same,normalized growth,"locus YER123W, strain YCK3, stronger effect = lower value",0.83
same,normalized growth,"locus YER133W, strain GLC7, stronger effect = lower value",0.857
same,normalized growth,"locus YFL009W, strain cdc4, stronger effect = lower value",0.942
same,normalized growth,"locus YFL029C, strain CAK1, stronger effect = lower value",0.944
same,normalized growth,"locus YFR003C, strain YPI1, stronger effect = lower value",0.96
same,normalized growth,"locus YFR019W, strain FAB1, stronger effect = lower value",0.882
same,normalized growth,"locus YFR028C, strain CDC14, stronger effect = lower value",0.948
same,normalized growth,"locus YGR040W, strain KSS1, stronger effect = lower value",0.844
same,normalized growth,"locus YGR052W, strain FMP48, stronger effect = lower value",0.918
same,normalized growth,"locus YGR092W, strain DBF2, stronger effect = lower value",0.834
same,normalized growth,[2],0.588 (active)
same,normalized growth,"locus YHR079C, strain IRE1, stronger effect = lower value",0.785
same,normalized growth,"locus YHR082C, strain KSP1, stronger effect = lower value",0.831
same,normalized growth,"locus YHR205W, strain SCH9, stronger effect = lower value",0.801
same,normalized growth,"locus YIL147C, strain SLN1, stronger effect = lower value",0.948
same,normalized growth,"locus YJL095W, strain BCK1, stronger effect = lower value",0.714
same,normalized growth,"locus YJL128C, strain PBS2, stronger effect = lower value",0.878
same,normalized growth,"locus YJL157C, strain FAR1, stronger effect = lower value",0.838
same,normalized growth,"locus YJR016C, strain ILV3, stronger effect = lower value",0.954
same,normalized growth,"locus YJR066W, strain TOR1 (second series), stronger effect = lower value",0.764
same,normalized growth,"locus YJR066W, strain TOR1, stronger effect = lower value",0.759
same,normalized growth,"locus YKL048C, strain ELM1, stronger effect = lower value",0.904
same,normalized growth,"locus YKL067W, strain YNK1, stronger effect = lower value",0.857
same,normalized growth,"locus YKL101W, strain HSL1, stronger effect = lower value",0.884
same,normalized growth,"locus YKL193C, strain SDS22, stronger effect = lower value",0.951
same,normalized growth,"locus YKL203C, strain TOR2, stronger effect = lower value",0.868
same,normalized growth,"locus YLR113W, strain HOG1, stronger effect = lower value",0.711 (active)
same,normalized growth,"locus YLR133W, strain CKI1, stronger effect = lower value",0.862
same,normalized growth,"locus YLR403W, strain SFP1, stronger effect = lower value",0.79
same,normalized growth,"locus YML070W, strain DAK1, stronger effect = lower value",0.847
same,normalized growth,"locus YMR001C, strain CDC5, stronger effect = lower value",0.94
same,normalized growth,"locus YMR205C, strain PFK2 (second series), stronger effect = lower value",0.866
same,normalized growth,"locus YMR277W, strain FCP1, stronger effect = lower value",0.944
same,normalized growth,"locus YNL006W, strain LST8, stronger effect = lower value",0.953
same,normalized growth,"locus YNL020C, strain ARK1, stronger effect = lower value",0.84
same,normalized growth,"locus YNL161W, strain CBK1, stronger effect = lower value",0.953
same,normalized growth,"locus YNL183C, strain NPR1, stronger effect = lower value",0.801
same,normalized growth,"locus YNL207W, strain RIO2, stronger effect = lower value",0.928
same,normalized growth,"locus YNL222W, strain SSU72, stronger effect = lower value",0.958
same,normalized growth,"locus YNL307C, strain MCK1 (second series), stronger effect = lower value",0.845
same,normalized growth,"locus YOL078W, strain AVO1, stronger effect = lower value",0.948
same,normalized growth,"locus YOL136C, strain PFK27, stronger effect = lower value",0.823
same,normalized growth,"locus YOR061W, strain CKA2, stronger effect = lower value",0.803
same,normalized growth,"locus YOR119C, strain RIO1, stronger effect = lower value",0.903
same,normalized growth,"locus YOR231W, strain MKK1, stronger effect = lower value",0.797
same,normalized growth,"locus YOR329C, strain SCD5, stronger effect = lower value",0.954
same,normalized growth,"locus YPL031C, strain PHO85, stronger effect = lower value",0.815
same,normalized growth,"locus YPL153C, strain RAD53, stronger effect = lower value",0.831
same,normalized growth,"locus YPL204W, strain HRR25, stronger effect = lower value",0.812
same,normalized growth,"locus YPL209C, strain IPL1, stronger effect = lower value",0.956
same,normalized growth,"locus YPL256C, strain CLN2, stronger effect = lower value",0.766 (active)
same,normalized growth,"locus YPR025C, strain CCL1, stronger effect = lower value",0.944
same,normalized growth,"locus YPR106W, strain ISR1, stronger effect = lower value",0.95
same,normalized growth,"locus YPR111W, strain DBF20, stronger effect = lower value",0.935
same,normalized growth,"strain NNK1, stronger effect = lower value",0.93
same,normalized growth,"strain TSCII, stronger effect = lower value",0.942
O=C(c1c(F)cccc1F)N1CCN(C(=O)c2c(F)cccc2F)CC1,normalized growth,"locus YAL013W, strain DEP1, stronger effect = lower value",1.01
same,normalized growth,"locus YBR229C, strain ROT2, stronger effect = lower value",0.987
same,normalized growth,[1],1
same,normalized growth,"locus YDL134C, strain PPH21, stronger effect = lower value",0.973
same,normalized growth,"locus YDR150W, strain NUM1, stronger effect = lower value",1.02
same,normalized growth,"locus YEL061C, strain CIN8, stronger effect = lower value",0.945
same,normalized growth,"locus YGR078C, strain PAC10, stronger effect = lower value",1.02
same,normalized growth,[2],1.11
same,normalized growth,"locus YHR087W, strain rtc3, stronger effect = lower value",0.98
same,normalized growth,"locus YJL187C, strain SWE1, stronger effect = lower value",1
same,normalized growth,"locus YJR043C, strain POL32, stronger effect = lower value",1.02
same,normalized growth,"locus YJR075W, strain HOC1, stronger effect = lower value",0.988
same,normalized growth,"locus YKL190W, strain CNB1, stronger effect = lower value",0.984
same,normalized growth,"locus YLR039C, strain RIC1, stronger effect = lower value",1.09
same,normalized growth,"locus YLR058C, strain SHM2 (second series), stronger effect = lower value",0.985
same,normalized growth,"locus YLR085C, strain ARP6, stronger effect = lower value",0.951
same,normalized growth,"locus YLR262C, strain YPT6, stronger effect = lower value",1.06
same,normalized growth,"locus YML094W, strain GIM5, stronger effect = lower value",0.996
same,normalized growth,"locus YMR219W, strain ESC1, stronger effect = lower value",1
same,normalized growth,"locus YMR263W, strain SAP30, stronger effect = lower value",0.99
same,normalized growth,"locus YMR307W, strain GAS1, stronger effect = lower value",0.964
same,normalized growth,"locus YNL128W, strain TEP1, stronger effect = lower value",0.978
same,normalized growth,"locus YNL153C, strain GIM3, stronger effect = lower value",1.02
same,normalized growth,"locus YNL298W, strain CLA4 (second series), stronger effect = lower value",0.962
same,normalized growth,"locus YNL322C, strain KRE1, stronger effect = lower value",0.99
same,normalized growth,"locus YNR030W, strain Alg12, stronger effect = lower value",0.976
same,normalized growth,"locus YPL055C, strain LGE1, stronger effect = lower value",0.98
same,normalized growth,"locus YPL241C, strain CIN2, stronger effect = lower value",1.01
same,normalized growth,"locus YPR135W, strain CTF4, stronger effect = lower value",1.01
